# Legend:
# Experiment in all cases: DAPPL (digital affinity profiling via proximity ligation, sequencing); 10 mM Tris-HCl pH 7.5, 50 mM NaCl, 1 mM DTT, 4% glycerol, room temperature, 30 min; GST-TFs on glutathione beads, 16-mer random dsDNA library, 0.1% formaldehyde crosslink after washing; high values mean tight binding
# FLI1 = molecular target: T1, FLI1 (Homo sapiens, UniProt Q01543 1-452); details: protein: recombinant; tags: N-terminal GST; dsDNA, one strand shown
# T1 sequence: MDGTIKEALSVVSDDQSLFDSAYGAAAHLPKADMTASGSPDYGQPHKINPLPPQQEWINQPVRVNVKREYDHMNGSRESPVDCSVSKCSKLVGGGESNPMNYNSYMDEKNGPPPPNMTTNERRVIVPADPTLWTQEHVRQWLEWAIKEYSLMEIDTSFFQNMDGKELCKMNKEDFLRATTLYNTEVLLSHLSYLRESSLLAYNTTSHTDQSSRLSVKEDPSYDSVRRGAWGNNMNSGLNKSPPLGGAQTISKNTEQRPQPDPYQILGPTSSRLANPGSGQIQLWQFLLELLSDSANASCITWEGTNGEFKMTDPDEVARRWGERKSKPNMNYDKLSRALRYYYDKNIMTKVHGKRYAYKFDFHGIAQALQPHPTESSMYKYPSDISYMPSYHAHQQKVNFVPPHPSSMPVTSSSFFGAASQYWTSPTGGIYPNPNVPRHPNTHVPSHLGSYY
# How it was run: (§1)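 Sequencing on an Illumina NextSeq500 followed washing, crosslinking with 0.1% formaldehyde, proximity ligation (BsaI/T4 ligase, 1 h, 37 °C) and PCR amplification of pools that had been incubated for 30 min at room temperature with 200 nmole of a random double-stranded 16-mer DNA library in Tris/NaCl/DTT/glycerol buffer. Each pool held DNA-barcoded human transcription factors, expressed in yeast as GST fusions and captured on glutathione beads, plus a tag-only sample. Binding signal is a hexamer's read frequency for a factor divided by its frequency in the tag-only sample.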
# ELK1 = molecular target: T2, ELK1 (Homo sapiens, UniProt P19419 1-428); details: protein: recombinant; tags: N-terminal GST; dsDNA, one strand shown
# T2 sequence: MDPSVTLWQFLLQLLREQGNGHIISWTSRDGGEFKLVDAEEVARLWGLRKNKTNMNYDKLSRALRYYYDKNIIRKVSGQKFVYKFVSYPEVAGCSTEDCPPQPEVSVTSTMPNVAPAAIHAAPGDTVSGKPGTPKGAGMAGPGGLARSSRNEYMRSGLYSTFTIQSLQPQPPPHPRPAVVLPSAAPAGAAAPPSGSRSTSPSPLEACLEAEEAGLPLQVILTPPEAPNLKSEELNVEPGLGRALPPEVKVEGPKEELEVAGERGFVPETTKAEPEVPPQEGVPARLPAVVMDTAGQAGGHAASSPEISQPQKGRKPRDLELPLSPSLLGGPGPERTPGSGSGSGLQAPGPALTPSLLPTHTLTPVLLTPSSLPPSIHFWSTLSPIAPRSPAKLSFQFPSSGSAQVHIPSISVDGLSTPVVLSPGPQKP
# How it was run: as §1
# GABPA = molecular target: T3, GABPA (Homo sapiens, UniProt Q06546 1-454); details: protein: recombinant; tags: N-terminal GST; dsDNA, one strand shown
# T3 sequence: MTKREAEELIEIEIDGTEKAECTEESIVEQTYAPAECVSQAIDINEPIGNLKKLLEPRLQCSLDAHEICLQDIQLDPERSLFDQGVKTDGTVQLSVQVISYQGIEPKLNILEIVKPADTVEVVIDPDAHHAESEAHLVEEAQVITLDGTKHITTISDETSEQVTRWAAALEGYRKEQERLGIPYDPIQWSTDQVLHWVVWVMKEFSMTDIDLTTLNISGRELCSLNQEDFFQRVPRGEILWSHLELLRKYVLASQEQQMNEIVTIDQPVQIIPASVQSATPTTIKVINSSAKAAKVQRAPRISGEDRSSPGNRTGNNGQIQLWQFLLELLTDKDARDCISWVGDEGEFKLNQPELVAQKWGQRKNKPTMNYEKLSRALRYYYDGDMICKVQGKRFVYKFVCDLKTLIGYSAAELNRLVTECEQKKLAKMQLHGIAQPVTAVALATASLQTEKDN
# How it was run: as §1
# ERG = molecular target: T4, ERG (Homo sapiens, UniProt P11308 1-479); details: protein: recombinant; tags: N-terminal GST; dsDNA, one strand shown
# T4 sequence: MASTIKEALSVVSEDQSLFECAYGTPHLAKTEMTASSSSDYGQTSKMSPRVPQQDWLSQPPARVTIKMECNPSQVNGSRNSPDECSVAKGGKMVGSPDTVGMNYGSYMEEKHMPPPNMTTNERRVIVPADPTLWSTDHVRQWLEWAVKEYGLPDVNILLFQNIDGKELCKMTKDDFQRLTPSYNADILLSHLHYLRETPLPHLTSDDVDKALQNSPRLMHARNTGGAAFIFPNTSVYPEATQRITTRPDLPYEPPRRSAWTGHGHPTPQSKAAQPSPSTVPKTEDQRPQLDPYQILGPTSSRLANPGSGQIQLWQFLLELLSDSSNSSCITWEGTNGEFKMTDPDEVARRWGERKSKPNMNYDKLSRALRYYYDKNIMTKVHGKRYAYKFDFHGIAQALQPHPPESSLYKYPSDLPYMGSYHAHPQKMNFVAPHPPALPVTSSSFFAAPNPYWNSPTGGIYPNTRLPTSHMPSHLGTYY
# How it was run: as §1
# ELF1 = ELF1 (Homo sapiens, UniProt P32519 1-619); details: protein: recombinant; tags: N-terminal GST; dsDNA, one strand shown
# How it was run: as §1
# EHF = molecular target: T5, EHF (Homo sapiens, UniProt Q9NZC4 1-300); details: protein: recombinant; tags: N-terminal GST; dsDNA, one strand shown
# T5 sequence: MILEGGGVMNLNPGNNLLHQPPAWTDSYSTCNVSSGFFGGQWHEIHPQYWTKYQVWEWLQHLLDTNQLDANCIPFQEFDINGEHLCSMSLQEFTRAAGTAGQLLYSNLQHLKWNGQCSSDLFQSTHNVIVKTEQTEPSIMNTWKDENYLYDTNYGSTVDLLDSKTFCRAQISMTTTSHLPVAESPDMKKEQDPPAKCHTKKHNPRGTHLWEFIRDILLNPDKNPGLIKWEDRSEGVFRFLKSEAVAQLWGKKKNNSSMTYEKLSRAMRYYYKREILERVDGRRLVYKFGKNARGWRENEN
# How it was run: as §1
# SPI1 = SPI1 (Homo sapiens, UniProt P17947 1-270); details: protein: recombinant; tags: N-terminal GST; dsDNA, one strand shown
# How it was run: as §1
# SPIB = SPIB (Homo sapiens, UniProt Q01892 1-262); details: protein: recombinant; tags: N-terminal GST; dsDNA, one strand shown
# How it was run: as §1
# ELK3 = molecular target: T6, ELK3 (Homo sapiens, UniProt P41970 1-407); details: protein: recombinant; tags: N-terminal GST; dsDNA, one strand shown
# T6 sequence: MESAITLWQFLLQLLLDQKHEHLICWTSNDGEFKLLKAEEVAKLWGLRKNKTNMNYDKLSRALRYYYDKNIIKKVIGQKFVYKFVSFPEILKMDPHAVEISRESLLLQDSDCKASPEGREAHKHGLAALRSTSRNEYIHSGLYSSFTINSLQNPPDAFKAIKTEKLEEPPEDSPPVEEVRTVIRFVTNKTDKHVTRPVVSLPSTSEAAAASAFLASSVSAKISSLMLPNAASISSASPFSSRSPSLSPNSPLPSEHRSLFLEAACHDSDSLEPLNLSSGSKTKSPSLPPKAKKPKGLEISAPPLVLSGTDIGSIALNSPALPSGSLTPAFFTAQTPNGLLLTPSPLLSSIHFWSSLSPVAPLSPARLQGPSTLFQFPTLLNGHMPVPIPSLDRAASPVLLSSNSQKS
# How it was run: as §1
# FEV = molecular target: T7, FEV (Homo sapiens, UniProt Q99581 1-238); details: protein: recombinant; tags: N-terminal GST; dsDNA, one strand shown
# T7 sequence: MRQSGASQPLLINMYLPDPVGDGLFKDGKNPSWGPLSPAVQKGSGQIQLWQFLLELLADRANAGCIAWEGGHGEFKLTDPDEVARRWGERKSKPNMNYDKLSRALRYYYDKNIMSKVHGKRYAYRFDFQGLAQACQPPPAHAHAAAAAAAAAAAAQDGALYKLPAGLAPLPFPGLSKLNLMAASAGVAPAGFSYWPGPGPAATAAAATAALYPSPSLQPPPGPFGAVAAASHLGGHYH
# How it was run: as §1
# ETV5 = ETV5 (Homo sapiens, UniProt P41161 1-510); details: protein: recombinant; tags: N-terminal GST; dsDNA, one strand shown
# How it was run: as §1
# HSF1 = HSF1 (Homo sapiens, UniProt Q00613 1-529); details: protein: recombinant; tags: N-terminal GST; chain copies: 3; dsDNA, one strand shown
# How it was run: as §1
# SPIC = molecular target: T8, SPIC (Homo sapiens, UniProt Q8N5J4 1-248); details: protein: recombinant; tags: N-terminal GST; dsDNA, one strand shown
# T8 sequence: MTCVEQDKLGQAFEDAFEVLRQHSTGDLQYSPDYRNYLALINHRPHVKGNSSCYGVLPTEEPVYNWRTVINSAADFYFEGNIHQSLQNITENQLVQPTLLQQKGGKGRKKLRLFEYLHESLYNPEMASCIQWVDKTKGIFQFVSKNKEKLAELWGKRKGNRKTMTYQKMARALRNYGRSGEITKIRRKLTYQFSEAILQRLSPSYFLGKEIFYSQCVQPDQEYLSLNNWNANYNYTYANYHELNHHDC
# How it was run: as §1
# ELF4 = ELF4 (Homo sapiens, UniProt Q99607 1-663); details: protein: recombinant; tags: N-terminal GST; dsDNA, one strand shown
# How it was run: as §1
# ELK4 = molecular target: T9, ELK4 (Homo sapiens, UniProt P28324-2 1-405); details: protein: recombinant; tags: N-terminal GST; dsDNA, one strand shown
# T9 sequence: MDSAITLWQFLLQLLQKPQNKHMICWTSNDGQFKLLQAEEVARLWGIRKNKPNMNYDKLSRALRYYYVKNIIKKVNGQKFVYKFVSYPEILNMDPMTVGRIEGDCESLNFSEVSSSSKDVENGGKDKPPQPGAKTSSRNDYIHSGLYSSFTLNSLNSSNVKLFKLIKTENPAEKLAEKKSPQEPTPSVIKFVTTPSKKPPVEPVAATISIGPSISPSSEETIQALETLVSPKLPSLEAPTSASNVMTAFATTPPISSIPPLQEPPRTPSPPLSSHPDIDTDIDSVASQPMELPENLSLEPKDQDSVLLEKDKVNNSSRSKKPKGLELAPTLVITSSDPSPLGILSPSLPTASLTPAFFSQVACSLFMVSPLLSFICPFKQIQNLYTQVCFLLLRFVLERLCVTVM
# How it was run: as §1
# ETV2 = molecular target: T10, ETV2 (Homo sapiens, UniProt O00321 1-342); details: protein: recombinant; tags: N-terminal GST; dsDNA, one strand shown
# T10 sequence: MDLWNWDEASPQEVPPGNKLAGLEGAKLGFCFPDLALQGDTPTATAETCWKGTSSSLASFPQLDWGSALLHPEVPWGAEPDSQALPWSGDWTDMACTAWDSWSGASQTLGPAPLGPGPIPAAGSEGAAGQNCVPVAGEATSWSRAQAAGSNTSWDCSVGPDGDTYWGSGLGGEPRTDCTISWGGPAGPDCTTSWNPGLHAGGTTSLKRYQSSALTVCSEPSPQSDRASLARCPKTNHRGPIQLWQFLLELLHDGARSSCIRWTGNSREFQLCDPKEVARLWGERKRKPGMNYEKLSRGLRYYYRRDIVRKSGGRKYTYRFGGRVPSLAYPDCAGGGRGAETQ
# How it was run: as §1
# ELF3 = molecular target: T11, ELF3 (Homo sapiens, UniProt P78545 1-371); details: protein: recombinant; tags: N-terminal GST; dsDNA, one strand shown
# T11 sequence: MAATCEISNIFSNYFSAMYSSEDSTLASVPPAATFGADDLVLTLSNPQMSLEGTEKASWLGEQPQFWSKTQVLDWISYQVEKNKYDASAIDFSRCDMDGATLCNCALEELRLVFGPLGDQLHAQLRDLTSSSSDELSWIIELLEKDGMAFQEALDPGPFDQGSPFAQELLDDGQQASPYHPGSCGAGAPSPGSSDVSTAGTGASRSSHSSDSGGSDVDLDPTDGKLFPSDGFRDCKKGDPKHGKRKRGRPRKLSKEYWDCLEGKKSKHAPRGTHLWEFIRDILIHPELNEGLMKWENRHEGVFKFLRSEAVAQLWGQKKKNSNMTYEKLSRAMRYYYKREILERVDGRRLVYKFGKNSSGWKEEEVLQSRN
# How it was run: as §1
# CRX = CRX (Homo sapiens, UniProt O43186 1-299); details: protein: recombinant; tags: N-terminal GST; dsDNA, one strand shown
# How it was run: as §1
# ETV1 = ETV1 (Homo sapiens, UniProt P50549 1-477); details: protein: recombinant; tags: N-terminal GST; dsDNA, one strand shown
# How it was run: as §1
# Chain of SPIB (Q01892 whole entry): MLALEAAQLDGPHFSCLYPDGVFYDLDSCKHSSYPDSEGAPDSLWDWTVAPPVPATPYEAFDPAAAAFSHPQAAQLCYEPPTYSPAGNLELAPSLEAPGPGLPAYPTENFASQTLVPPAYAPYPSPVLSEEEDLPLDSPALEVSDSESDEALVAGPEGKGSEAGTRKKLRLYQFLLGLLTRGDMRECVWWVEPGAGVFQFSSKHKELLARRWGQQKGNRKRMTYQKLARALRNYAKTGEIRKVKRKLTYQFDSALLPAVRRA
# Chain of CRX (O43186 whole entry): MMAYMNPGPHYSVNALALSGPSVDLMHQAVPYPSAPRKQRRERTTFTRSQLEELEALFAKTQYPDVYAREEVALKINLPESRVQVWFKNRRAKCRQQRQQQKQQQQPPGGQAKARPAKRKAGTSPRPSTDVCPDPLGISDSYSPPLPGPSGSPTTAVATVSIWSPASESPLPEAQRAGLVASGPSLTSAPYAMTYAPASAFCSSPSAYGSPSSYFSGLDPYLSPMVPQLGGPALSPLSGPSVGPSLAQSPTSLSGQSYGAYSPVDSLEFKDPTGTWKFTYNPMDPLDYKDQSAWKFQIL
# Chain of ELF4 (Q99607 whole entry): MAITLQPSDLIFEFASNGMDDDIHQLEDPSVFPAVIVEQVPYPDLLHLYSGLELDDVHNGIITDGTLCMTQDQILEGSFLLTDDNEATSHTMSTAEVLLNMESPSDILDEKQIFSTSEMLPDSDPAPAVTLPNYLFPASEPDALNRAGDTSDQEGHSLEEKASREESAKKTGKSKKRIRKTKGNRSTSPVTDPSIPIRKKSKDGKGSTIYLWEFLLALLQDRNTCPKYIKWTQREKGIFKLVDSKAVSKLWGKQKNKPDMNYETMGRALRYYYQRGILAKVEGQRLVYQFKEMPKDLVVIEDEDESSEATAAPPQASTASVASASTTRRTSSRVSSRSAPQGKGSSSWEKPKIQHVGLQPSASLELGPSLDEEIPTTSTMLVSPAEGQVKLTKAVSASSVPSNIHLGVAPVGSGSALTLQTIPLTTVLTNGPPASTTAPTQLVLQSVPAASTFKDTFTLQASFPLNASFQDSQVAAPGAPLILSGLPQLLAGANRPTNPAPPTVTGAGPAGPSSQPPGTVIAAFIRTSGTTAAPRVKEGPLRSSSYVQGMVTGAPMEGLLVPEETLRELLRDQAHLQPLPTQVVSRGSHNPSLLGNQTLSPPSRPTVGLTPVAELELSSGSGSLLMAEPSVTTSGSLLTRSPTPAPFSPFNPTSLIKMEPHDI
# Chain of HSF1 (Q00613 whole entry): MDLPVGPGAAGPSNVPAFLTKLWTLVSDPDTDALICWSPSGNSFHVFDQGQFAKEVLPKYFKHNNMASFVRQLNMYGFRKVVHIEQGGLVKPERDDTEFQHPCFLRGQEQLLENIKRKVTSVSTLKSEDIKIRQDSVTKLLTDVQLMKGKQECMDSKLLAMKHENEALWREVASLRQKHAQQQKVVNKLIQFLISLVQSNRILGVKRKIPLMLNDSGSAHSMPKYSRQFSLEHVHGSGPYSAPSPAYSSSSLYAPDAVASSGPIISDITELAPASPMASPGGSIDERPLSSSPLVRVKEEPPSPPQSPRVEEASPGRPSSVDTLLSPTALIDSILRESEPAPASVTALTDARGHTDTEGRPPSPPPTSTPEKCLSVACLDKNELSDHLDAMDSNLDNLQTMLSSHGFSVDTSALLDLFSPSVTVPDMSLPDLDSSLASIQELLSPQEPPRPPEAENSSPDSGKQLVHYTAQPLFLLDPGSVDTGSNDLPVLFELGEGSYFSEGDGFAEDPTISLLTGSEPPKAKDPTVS
# Chain of ETV5 (P41161 whole entry): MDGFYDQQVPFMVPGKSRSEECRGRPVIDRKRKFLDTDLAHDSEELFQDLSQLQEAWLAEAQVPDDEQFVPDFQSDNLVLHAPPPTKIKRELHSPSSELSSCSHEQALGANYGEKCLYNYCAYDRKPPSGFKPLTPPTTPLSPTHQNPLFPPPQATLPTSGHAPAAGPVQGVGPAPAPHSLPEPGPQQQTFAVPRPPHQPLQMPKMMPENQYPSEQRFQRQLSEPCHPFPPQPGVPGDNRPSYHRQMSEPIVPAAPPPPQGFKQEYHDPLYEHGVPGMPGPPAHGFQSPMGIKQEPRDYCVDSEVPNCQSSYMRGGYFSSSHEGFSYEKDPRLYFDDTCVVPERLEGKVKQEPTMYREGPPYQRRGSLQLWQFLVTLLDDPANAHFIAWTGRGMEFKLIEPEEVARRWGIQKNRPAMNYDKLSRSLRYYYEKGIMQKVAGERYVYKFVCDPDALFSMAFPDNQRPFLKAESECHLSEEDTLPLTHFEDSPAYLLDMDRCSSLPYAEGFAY
# Chain of ETV1 (P50549 whole entry): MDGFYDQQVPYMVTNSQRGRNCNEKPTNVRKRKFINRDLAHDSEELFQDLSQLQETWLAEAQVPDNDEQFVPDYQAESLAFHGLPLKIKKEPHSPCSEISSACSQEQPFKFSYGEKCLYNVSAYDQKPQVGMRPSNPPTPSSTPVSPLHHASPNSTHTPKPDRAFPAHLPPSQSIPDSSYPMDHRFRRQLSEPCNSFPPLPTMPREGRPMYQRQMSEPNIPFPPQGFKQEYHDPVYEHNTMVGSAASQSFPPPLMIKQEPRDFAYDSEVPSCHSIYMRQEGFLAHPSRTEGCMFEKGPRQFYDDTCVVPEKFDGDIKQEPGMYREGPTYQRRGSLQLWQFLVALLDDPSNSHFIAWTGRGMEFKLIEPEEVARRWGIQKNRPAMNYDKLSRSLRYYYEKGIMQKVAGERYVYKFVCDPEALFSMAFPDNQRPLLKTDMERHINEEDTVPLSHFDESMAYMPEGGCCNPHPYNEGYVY
# Chain of ELF1 (P32519 whole entry): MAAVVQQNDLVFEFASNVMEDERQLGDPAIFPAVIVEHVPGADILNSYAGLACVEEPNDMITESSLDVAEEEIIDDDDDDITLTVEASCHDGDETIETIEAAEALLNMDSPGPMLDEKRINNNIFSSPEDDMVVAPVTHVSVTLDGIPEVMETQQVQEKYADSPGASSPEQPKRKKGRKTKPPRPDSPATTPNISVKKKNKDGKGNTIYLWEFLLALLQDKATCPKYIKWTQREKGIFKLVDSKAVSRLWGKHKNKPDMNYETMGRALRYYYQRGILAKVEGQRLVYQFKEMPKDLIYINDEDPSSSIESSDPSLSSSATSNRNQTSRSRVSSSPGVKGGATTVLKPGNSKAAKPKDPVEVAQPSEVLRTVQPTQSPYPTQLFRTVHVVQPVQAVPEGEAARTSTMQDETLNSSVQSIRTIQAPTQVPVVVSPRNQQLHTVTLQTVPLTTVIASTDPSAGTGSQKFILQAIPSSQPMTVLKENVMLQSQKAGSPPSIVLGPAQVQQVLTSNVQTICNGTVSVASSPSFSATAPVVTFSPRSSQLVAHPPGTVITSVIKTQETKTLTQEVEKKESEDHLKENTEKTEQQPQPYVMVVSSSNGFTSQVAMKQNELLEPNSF
sequence,measurement,setting,value
AACTTA,binding signal,FLI1,"1.28 fold enrichment (6-mer frequency, TF over GST control)"
same,binding signal,ELK1,"1.24 fold enrichment (6-mer frequency, TF over GST control)"
same,binding signal,GABPA,"1.32 fold enrichment (6-mer frequency, TF over GST control)"
same,binding signal,ERG,"1.18 fold enrichment (6-mer frequency, TF over GST control)"
same,binding signal,ELF1,"1.27 fold enrichment (6-mer frequency, TF over GST control)"
same,binding signal,EHF,"1.34 fold enrichment (6-mer frequency, TF over GST control)"
same,binding signal,SPI1,"1.23 fold enrichment (6-mer frequency, TF over GST control)"
same,binding signal,SPIB,"1.23 fold enrichment (6-mer frequency, TF over GST control)"
same,binding signal,ELK3,"1.26 fold enrichment (6-mer frequency, TF over GST control)"
same,binding signal,FEV,"1.2 fold enrichment (6-mer frequency, TF over GST control)"
same,binding signal,ETV5,"1.23 fold enrichment (6-mer frequency, TF over GST control)"
same,binding signal,HSF1,"1.41 fold enrichment (6-mer frequency, TF over GST control)"
same,binding signal,SPIC,"1.27 fold enrichment (6-mer frequency, TF over GST control)"
same,binding signal,ELF4,"1.19 fold enrichment (6-mer frequency, TF over GST control)"
same,binding signal,ELK4,"1.22 fold enrichment (6-mer frequency, TF over GST control)"
same,binding signal,ETV2,"1.08 fold enrichment (6-mer frequency, TF over GST control)"
same,binding signal,ELF3,"1.12 fold enrichment (6-mer frequency, TF over GST control)"
same,binding signal,CRX,"1.72 fold enrichment (6-mer frequency, TF over GST control)"
same,binding signal,ETV1,"1.22 fold enrichment (6-mer frequency, TF over GST control)"
